# IL1B secr inh = inhibitors of inflammasome signaling (IL-1 beta secretion). activity change, % at 57.5 µM. THP-1 LPS/ATP IL-1B secretion, AlphaLISA, 16 h; hits give low values. AID 743279. 360,000 tested, 4.7% active; in the data active = activity change below about -50%; inconclusive = mostly about -30% to -49%
#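 THP-1 cells pretreated 1 hr with compounds (up to 57.5 uM final), then stimulated with LPS (250 ng/mL final) plus ATP (1.25 mM final); secreted IL-1B measured by AlphaLISA after 16 hr, decreased signal indicating inhibition.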
# DT40 TDP1 CPT = DT40-hTDP1 cell growth loss with CPT; chicken DT40 Tdp1-/-;hTDP1 cells + 20 nM CPT, ATP luminescence, 48 h; Potency, µM (titrated, usually from 46.2 µM), inactives show at the top dose activity change, negative = growth inhibition, hits mostly inhibitors; 420,000 tested, 12% active; AID 686979; note: potency is the fitted concentration of half-maximal effect; nearly all actives have a fitted effect of over 55% in size
#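 Cell growth measured by CellTiter-Glo luminescence after a minimum 48 h, 37 C compound exposure with 20 nM CPT in Tdp1-knockout DT40 cells stably expressing hTDP1, seeded 400/well; qHTS titration format.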
# HT1080 IDH1KD tx = kills HT-1080 cells with IDH1 knockdown; HT-1080 IDH1 knockdown viability, ATP luminescence, 48 h; Potency, µM (highest dose often 46.1 µM), for inactives: at the top dose activity, negative = toxicity, actives largely listed as cytotoxic; 360,000 tested, 2% active; AID 686971;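 note: potency is the fitted concentration of half-maximal effect; 0% = DMSO wells and -100% = cell-free medium wells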
#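 Using the IDH1-knockdown HT-1080 line run in the same batch and compound series as the NT line, viability after 48 h at 37 °C was determined by CellTiter-Glo luminescence and expressed as % activity.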
# ELG1 repair inh = ELG1-dependent DNA repair inhibition. AID 504467. HEK293T ELG1-luciferase reporter, luminescence, 16 h; DNA damage induced by 5-fluorouridine. Potency, µM (series often up to 46.1 µM), for inactives: at the highest dose activity change, negative = inhibition, hits mostly inhibitors. 330,000 tested, 2.3% active; note: potency is the fitted concentration of half-maximal effect; nearly all actives have a fitted effect of over 55% in size
#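 5-Fluorouridine DNA damage + compound/DMSO, 2,000 cells/well, 16 h, 37 °C/5% CO2. ONE-Glo, 30 min RT, luminescence. Readout = decrease in reporter signal.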
# DT40 TDP1 no CPT = qHTS for Inhibitors of human tyrosyl-DNA phosphodiesterase 1 (TDP1): qHTS in cells in absence of CPT; DT40 Tdp1-/- hTDP1 cells, no CPT, ATP luminescence, 48 h; Potency, µM (highest dose often 46.2 µM), without a hit: top-dose activity change, negative = growth inhibition, hits mostly inhibitors; 420,000 tested, 15% active; AID 686978, 2013; note: potency is the fitted concentration of half-maximal effect; nearly all actives have a fitted effect of over 55% in size
#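 A cellular qHTS used chicken DT40 cells lacking endogenous Tdp1 but carrying stably transfected human TDP1. Compounds were applied without camptothecin, and cell growth kinetics were judged by ATP-dependent luminescence after ≥48 hr.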
# HT1080-NT tox = kills 2HG-producing HT-1080-NT fibrosarcoma cells | HT-1080-NT fibrosarcoma viability, CellTiter-Glo ATP luminescence, 48 h | Potency, µM (highest dose often 46.1 µM), for inactives: at the highest dose activity, negative = less viability, usual class: cytotoxic | 360,000 tested, 1.6% active;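 note: NT is the 2HG producing partner of a matched IDH1 knockdown line; potency is the fitted concentration of half-maximal effect; 0% = DMSO-treated cells and -100% = media-only wells without cells; nearly all actives have a fitted effect of over 55% in size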
#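 HT-1080-NT fibrosarcoma cells (2HG-overproducing), 750 cells/well in RPMI with 5% FBS, dosed after 2 h and incubated 48 h at 37C. CellTiter-Glo luminescence normalized to DMSO and no-cell wells; concentration-response curves fitted and classed.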
# * hit, by the source's call; u = inconclusive; x = not tested or not shown; ! = repeats disagree; [ ] = dose if it differs, or a comment. Rows were chosen to be rich in hits. Some 19% of all compounds tested hit in one or more screens of this group. Unless noted, calls come from the whole dose curve; as a rule, active = well fitted curve in the direction sought with a large enough effect; inconclusive = small, poorly fitted or top-dose-only effect, or another doubt; inactive = no such curve, though single readings can be large; an effect the other way counts as inactive or inconclusive. Unless noted, % is set by controls: 0 for no effect and ±100 for the full control effect.
SMILES,IL1B secr inh,DT40 TDP1 CPT,HT1080 IDH1KD tx,ELG1 repair inh,DT40 TDP1 no CPT,HT1080-NT tox
COc1ccccc1CCNC1CCCCCC1,-12,u,-13%,-5%,-30%,-9%
COc1ccc(N=Cc2c(O)n(-c3ccc(C)cc3)c(=O)[nH]c2=O)cc1,11,-26%,-9%,0%,-4%,-12%
Cc1c(CCN)ccc2c1[nH]c1ccccc12,0,u,0%,u,29µM*,-1%
Cc1onc(-c2ccccc2Cl)c1C(=O)NCc1ccc2c(c1)cc(C)n2C,0,u,-1%,u,6.5µM*,-14%
CCc1ccc(N2C(=O)NC(=O)C(CCc3ccncc3)(CCc3ccncc3)C2=O)cc1,8,-7%,10%,u,6%,4%
CC(C)C(=O)N1CCC(CN=Cc2c(O)n(C3CCCCC3)c(=O)n(C3CCCCC3)c2=O)CC1,u,u,u,u,23µM*,u
COc1ccc(-c2nn(CCC#N)cc2C(=O)Nc2cccc([N+](=O)[O-])c2)cc1OC,0,6%,1%,u,12%,4%
OC1(c2ccc(Cl)cc2)CCN(Cc2c[nH]c3ccccc23)CC1,u,13µM*,18µM*,x,16µM*,18µM*
COc1ccccc1N1CCN(C(=O)CCC(=O)Nc2nnc(CC(C)C)s2)CC1,25,u,6%,18%,-18%,13%
O=c1oc2ccccc2n1CSC1=NCCS1,-107*,u,u,u,u,u
O=C(C[N+]12CCC(CC1)C(CO)C2)c1ccc(Br)cc1 (configuration not stated),14,-3%,4%,u,-4%,4%
O=C(NC1CN2CCC1CC2)c1cc(Cl)c([N+](=O)[O-])c2nc[nH]c12 (configuration not stated),-104*,u,4%,u,u,6%
COCC(=O)N(c1c(C)cccc1C)C(C)C(=O)OC (configuration not stated),x,3%,x,x,u,x
COc1ccc(S(=O)(=O)N2CCOCC2)cc1NC(=O)COC(=O)Cc1ccccc1,-8,-1%,-1%,22%,26%,-4%
Cc1cc(O)c2c(c1)OC(C)(C)C1=C2CC(C)CC1 (configuration not stated),53,u,2%,-18%,-18%,-5%
O=C1C=CC2C3C(=O)N(c4ccccc4)C(=O)C3C1N2Cc1ccccc1 (configuration not stated),-97*,2.1µM*,10µM*,x,2.3µM*,u
Cc1ccc2c(c1)C1CN(C)CCC1N2C(=O)c1cn(-c2ccccc2)nc1-c1ccccc1 (configuration not stated),u,u,21µM*,u,16µM*,x
CC1=C2CC3C(CC=C4C[C@@H](O)CC[C@@]43C)[C@@H]2CC[C@]12O[C@@H]1C[C@H](C)CN[C@H]1[C@H]2C (some centres not stated),x,12%,x,x,-4%,x
CCOC(=O)c1c(C)[nH]c(C)c1C(=O)C(Cc1ccccc1)N(C)C (configuration not stated),2,u,-8%,1%,u,-1%
COc1ccc(Cc2c(O)[nH]c(=S)[nH]c2=O)cc1,-17,11%,15%,-1%,15%,21%
COC(=O)C1=C(c2cc3ccccc3s2)C[C@@H]2CC[C@H]1N2C(=O)N1CCCCC1,16,2.9µM*,8.2µM*,x,6.5µM*,u
CN(C)c1ccccc1,5,2%,-5%,x,16%,11%
CCCCC/C=C\C/C=C\C/C=C\C/C=C\CCCC(=O)Nc1ccc(O)cc1,x,27µM*,x,x,21µM*,x
Cc1ccccc1-c1nn2c(=O)cc(CN3CCN(C(=O)COc4ccccc4Cl)CC3)nc2s1,x,18µM*,x,x,8.2µM*,x
O=c1[nH]c2ccccc2n1C1CCN(C(c2cccs2)c2nnnn2Cc2ccccc2)CC1 (configuration not stated),u,18µM*,16µM*,x,15µM*,18µM*
SMILES,IL1B secr inh,DT40 TDP1 CPT,HT1080 IDH1KD tx,ELG1 repair inh,DT40 TDP1 no CPT,HT1080-NT tox
c1cc2ccc3cccc4ccc(c1)c2c34,x,-9%[92.5 µM],x,x,-21%[92.5 µM],x
Cn1cc(C(=O)OCC(=O)NC2(C#N)CCCCC2)c2ccccc21,-16,1%,2%,-2%,-1%,13%
COC(=O)C1=C(c2ccc(OC(F)(F)F)cc2)C[C@@H]2CC[C@H]1N2C(=O)NCCOc1ccccc1,u,23µM*,-20%,-28%,18µM*,-18%
O=C(C1CCCN(S(=O)(=O)c2cccc3nsnc23)C1)N1CCC2(CC1)OCCO2 (configuration not stated),15,-9%,6%,-2%,-8%,9%
CC(N)(COP(=O)(O)Oc1ccccc1)C(=O)O (configuration not stated),x,-19%,x,x,-5%,x
CN1CCc2cc(O)cc3c2C1Cc1ccc(O)c(O)c1-3 (configuration not stated),x,2.6µM*,x,x,2.1µM*,x
CC(=O)Oc1ccc2c3c1O[C@H]1[C@@H](OC(C)=O)C=C[C@H]4[C@@H](C2)N(C)CC[C@@]341,x,-28%[92.5 µM],x,x,u,x
CCCOC(=O)Cc1ccc(OCC(=O)N(CC)CC)c(OC)c1,x,-24%,x,x,u,x
O=C1C(=O)N(c2ccccc2)P(=O)(N(CCCl)CCCl)N1c1ccccc1,-7,-2%,-8%,x,-1%,12%
Cc1ccc2c(c1)C1CN(C)CCC1N2C(=O)Nc1cccc(C(F)(F)F)c1 (configuration not stated),-4,21µM*,u,-1%,u,u
O=C(NCCCN1CC1)Nc1cccc2ccccc12,-11,1.6µM*,-17%,x,7.3µM*,1%
Cc1ccc(N=CN(C)C=Nc2ccc(C)cc2C)c(C)c1,x,6%,x,x,4%,x
CCCCCN=C(N)N/N=C/c1c[nH]c2ccc(OC)cc12,0,2.9µM*,5.8µM*,x,2.6µM*,2.9µM*
Cc1cc(N2CCCC2)ccc1C=C(C#N)C#N,17,-12%,6%,-13%,-17%,-1%
COC(=O)C1=C(c2ccccc2)C[C@@H]2CC[C@H]1N2C(=O)NC(C)C,18,-16%,6%,x,x,6%

# Screening data: PubChem BioAssay, National Center for Advancing Translational Sciences (NCATS)
